Most compounds without a hit are left out; they make up all but 3.4% or so of the library.
MITF inh: blocks human microphthalmia-associated transcription factor; AID 1259374; AlphaScreen MITF homodimerization, bead proximity signal; 0.91% of 650,000 active; inhibition, % at 2.6 µM; in the data active = inhibition above about 50%
GPR151 ag: human GPR151 activation; Q8TDV0; PathHunter beta-arrestin GPR151 cells, luminescence; activation, % at 11.2 µM; 1% of 650,000 active; AID 1508602; in the data active = activation above about 4.9%
Target sequence (Q8TDV0 whole entry, looked up): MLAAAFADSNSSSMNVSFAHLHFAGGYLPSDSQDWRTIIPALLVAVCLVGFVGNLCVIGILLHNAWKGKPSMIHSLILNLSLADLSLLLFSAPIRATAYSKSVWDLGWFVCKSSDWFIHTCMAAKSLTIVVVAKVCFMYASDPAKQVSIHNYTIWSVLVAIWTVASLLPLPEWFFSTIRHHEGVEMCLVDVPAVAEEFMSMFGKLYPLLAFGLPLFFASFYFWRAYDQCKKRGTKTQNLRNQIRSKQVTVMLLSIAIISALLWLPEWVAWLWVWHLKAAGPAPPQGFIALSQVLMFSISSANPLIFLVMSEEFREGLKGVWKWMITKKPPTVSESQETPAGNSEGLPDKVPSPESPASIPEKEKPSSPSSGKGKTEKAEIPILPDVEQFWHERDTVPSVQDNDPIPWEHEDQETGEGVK
FBW7 act: human FBW7 E3 ligase activation, primary screen. AID 1259310. normalized activity (activation), % at 26.1 µM. 0.13% of 650,000 active. Q969H0. AlphaScreen FBW7–phospho-cyclin E peptide binding, activator screen; in the data active = normalized activity above about 1.9%;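 also: purified mutant Fbw7 with reduced substrate affinity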
TEAD-YAP inh: TEAD-YAP interaction inhibition | HEK-TIYL cells, TEAD-Gal4/YAP UAS-luciferase luminescence | 1.4% of 640,000 active | inhibition, % at 9.12 µM | AID 1259422; in the data active = inhibition above about 32%
A number is an active result.

For O=C(NCCSc1ncc(-c2ccccc2)[nH]1)c1ccccc1 the results were MITF inh inactive, GPR151 ag inactive, FBW7 act inactive and TEAD-YAP inh inactive.
`C=CCn1c(C2CC(=O)N(CCOC)C2)nc2ccccc21` (centres undefined) gave MITF inh inactive, GPR151 ag inactive, FBW7 act inactive and TEAD-YAP inh inactive.
Screening COC(=O)[C@@H](NC(=O)OC1C(=O)c2cc(Br)ccc2O[C@H]1c1ccc2c(c1)OCO2)C(C)C (some centres undefined) returned MITF inh inactive, GPR151 ag inactive and FBW7 act inactive.
For c1cn(-c2ccc(Nc3nc(NCCN4CCOCC4)c4ncn(-c5ccsc5)c4n3)cc2)cn1 the results were MITF inh inactive, GPR151 ag inactive, FBW7 act inactive and TEAD-YAP inh 46.
Cn1c(CS(=O)(=O)c2ccccc2)c(C#N)c2ccccc21 was read as MITF inh inactive, GPR151 ag inactive, FBW7 act inactive and TEAD-YAP inh 34.
Screening O=C1CCCC2=C1C(c1cccs1)N(C(=O)c1ccccc1)c1ccccc1N2 (centres undefined) returned MITF inh inactive, GPR151 ag inactive, FBW7 act inactive and TEAD-YAP inh inactive.
`CC1=Nc2cc(C(=O)NCCN(C)C)ccc2Sc2ccc(Br)cc21` gave MITF inh inactive, GPR151 ag inactive, FBW7 act inactive and TEAD-YAP inh 60.
`COc1cccc2cc(C(=O)NCc3cccc(Cl)c3)c(=Nc3ccc(C(=O)O)cc3)oc12` gave MITF inh inactive, GPR151 ag inactive, FBW7 act inactive and TEAD-YAP inh 34.6.
Screening Cc1cccc(NC(=O)c2ccc(N)cc2)c1 returned MITF inh inactive, GPR151 ag inactive, FBW7 act inactive and TEAD-YAP inh inactive.
`O=C(Nc1ccc2ccccc2c1)c1ccc(C2CCCCC2)cc1` gave MITF inh inactive, GPR151 ag inactive, FBW7 act inactive and TEAD-YAP inh 34.
Screening CCOc1ccccc1C(=O)NC(NC1CCCCC1)(C(F)(F)F)C(F)(F)F returned MITF inh inactive, GPR151 ag inactive, FBW7 act inactive and TEAD-YAP inh inactive.
For CCS(=O)(=O)c1ncc(Cl)c(C(=O)Nc2cccc(Cl)c2C)n1 the results were MITF inh inactive, GPR151 ag inactive, FBW7 act inactive and TEAD-YAP inh 57.4.
CCN=C1S/C(=C/c2ccc(C)o2)C(=O)N1CC was read as MITF inh inactive, GPR151 ag inactive, FBW7 act inactive and TEAD-YAP inh inactive.
For Nc1ccc(C(=O)Nc2ccc(O)cc2)cc1 the results were MITF inh inactive, GPR151 ag inactive, FBW7 act inactive and TEAD-YAP inh inactive.
`O=C(NCCC1=CCCCC1)c1cccc(NS(=O)(=O)c2ccc(Br)cc2)c1` gave MITF inh inactive, GPR151 ag inactive, FBW7 act inactive and TEAD-YAP inh inactive.
`CCOC(=O)C1=CS/C(=C2/C(=S)C(C)(C)N(C(=O)CC(C)C)c3ccc(OCC)cc32)S1` gave MITF inh inactive, GPR151 ag inactive, FBW7 act inactive and TEAD-YAP inh inactive.
N#CC1=C(N)Oc2ccc3ccccc3c2C1c1cccc(F)c1 (centres undefined) was read as MITF inh inactive, GPR151 ag inactive, FBW7 act inactive and TEAD-YAP inh 55.7.
COc1ccc(-c2nc(-c3ccc4c(c3)C(=O)c3ccccc3-4)c(-c3ccccc3)[nH]2)c(OC)c1 was read as MITF inh inactive, GPR151 ag inactive, FBW7 act inactive and TEAD-YAP inh inactive.
For Cc1ccc(CN2CCc3nnc(C)n3CC2)s1 the results were MITF inh inactive, GPR151 ag inactive, FBW7 act inactive and TEAD-YAP inh inactive.
Cc1cc(=O)[nH]c(NC2CCN(C(=O)N3c4ccccc4Sc4ccccc43)CC2)n1 was read as MITF inh inactive, GPR151 ag inactive, FBW7 act inactive and TEAD-YAP inh 56.
`Clc1c(OCCN2CCOCC2)ccc2ccccc12` gave MITF inh inactive, GPR151 ag inactive, FBW7 act inactive and TEAD-YAP inh inactive.
Screening CC(C)(C)NS(=O)(=O)c1ccc(Cc2ccc(S(=O)(=O)NC(C)(C)C)cc2)cc1 returned MITF inh inactive, GPR151 ag inactive, FBW7 act inactive and TEAD-YAP inh 37.
Screening NC(=O)c1ccc(-c2nc(NCc3cccnc3)c3ncn(-c4ccsc4)c3n2)cc1 returned MITF inh inactive, GPR151 ag inactive, FBW7 act inactive and TEAD-YAP inh 51.
COc1ccccc1-c1ccc(/C=C/C(=O)c2ccco2)o1 was read as MITF inh inactive, GPR151 ag inactive, FBW7 act inactive and TEAD-YAP inh inactive.
For CCOC(=O)c1ccc2c(=O)n(C3CCCCC3)c(SCC(=O)C(C)(C)C)nc2c1 the results were MITF inh inactive, GPR151 ag inactive, FBW7 act inactive and TEAD-YAP inh inactive.
For N#C/C(=C\c1ccc(Cl)cc1Cl)C(=O)NCc1ccco1 the results were MITF inh inactive, GPR151 ag inactive, FBW7 act inactive and TEAD-YAP inh inactive.
`CC(C)c1ccc(C(=O)CSc2ncn[nH]2)cc1` gave MITF inh inactive, GPR151 ag inactive, FBW7 act inactive and TEAD-YAP inh 37.2.
For CNC(=O)c1ccccc1Nc1cc(Nc2ccc(N3CCOCC3)cc2OC)ncc1C the results were MITF inh inactive, GPR151 ag inactive, FBW7 act inactive and TEAD-YAP inh 44.1.
`CCNC(=O)COC(=O)c1cc(-c2ccco2)nc2ccccc12` gave MITF inh inactive, GPR151 ag inactive, FBW7 act inactive and TEAD-YAP inh inactive.
Screening CCC(CO)Nc1ccc2ncc(-c3ccco3)n2n1 (centres undefined) returned MITF inh inactive, GPR151 ag inactive, FBW7 act inactive and TEAD-YAP inh 33.4.
`CCCN(C(=O)c1coc(=O)c2ccccc12)c1cccc(Cl)c1` gave MITF inh inactive, GPR151 ag inactive, FBW7 act inactive and TEAD-YAP inh 68.
Screening O=C1NC(=S)S/C1=C\c1cc(O)ccc1Br returned MITF inh inactive, GPR151 ag inactive, FBW7 act inactive and TEAD-YAP inh inactive.
`Nc1cccc(-c2nc(NCc3ccccc3)c3ncn(-c4ccsc4)c3n2)c1` gave MITF inh inactive, GPR151 ag inactive, FBW7 act inactive and TEAD-YAP inh inactive.
`COc1ccc(OC)c(C2C=C(c3ccc(C)cc3)Nc3ncnn32)c1` (centres undefined) gave MITF inh inactive, GPR151 ag inactive, FBW7 act inactive and TEAD-YAP inh 66.
Screening CC(=O)Nc1ccc(OCC(=O)Nc2cccc(Oc3ccccc3)c2)cc1 returned MITF inh inactive, GPR151 ag inactive, FBW7 act inactive and TEAD-YAP inh 36.
`Cc1ccc(C(=O)N2CCCC(CCC(=O)N3CCN(c4ccccn4)CC3)C2)cc1C` (centres undefined) gave MITF inh inactive, GPR151 ag inactive, FBW7 act 3.6 and TEAD-YAP inh inactive.
For Brc1ccc(-c2ccc(C3CCCCC3)cn2)cc1 the results were MITF inh inactive, GPR151 ag inactive, FBW7 act inactive and TEAD-YAP inh 63.
Screening COc1cc([N+](=O)[O-])cc(/C=N/NC(=O)c2ccccc2Br)c1O returned MITF inh 73.5, GPR151 ag inactive, FBW7 act inactive and TEAD-YAP inh inactive.
CC(=O)Nc1ccc(NC(=O)C2CCN(c3nc4ccccc4s3)CC2)cc1 was read as MITF inh inactive, GPR151 ag inactive, FBW7 act inactive and TEAD-YAP inh 36.1.

Screening data deposited in PubChem by The Scripps Research Institute Molecular Screening Center.
